This is a sample that favours compounds with a hit; in the whole collection about 11% have one here.
HTT ATP protect: qHTS Multiplex Assay to Identify Dual Action Probes in a Cell Model of Huntington: Cytoprotection (ATP) | PC12 HTT-Q103 induced, cytoprotection, ATP luminescence, 40 h | Potency, µM (highest dose often 56.4 µM), without a hit: cytoprotection (ATP increase), actives largely listed as activators | 230,000 tested, 0.14% active; note: potency is the fitted concentration of half-maximal effect; % of control where 0% means no effect; nearly all actives have a fitted effect of over 45% in size
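PC12 cells stably carrying ecdysone-inducible Htt exon 1 (Q103)–GFP were induced with 100 nM tebufenozide (final) alongside library compounds in a dose series. Cytoprotection was scored as retained ATP by ATPlite luminescence.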
HTT aggregate: qHTS Multiplex Assay to Identify Dual Action Probes in a Cell Model of Huntington: Aggregate Formation (GFP). 220,000 tested, 1.1% active. Potency, µM (top dose mostly 46.1 µM), without a hit: at the highest dose activity change, negative = inhibition, usual class: inhibitors. PC12 HttQ103-GFP aggregates, Acumen cytometry, 40 h; note: potency is the fitted concentration of half-maximal effect; % is set by controls: 0 for no effect and ±100 for the full control effect; nearly all actives have a fitted effect of over 60% in size
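Using laser scanning cytometry, GFP-positive aggregates were counted after lysis of PC12 cells induced with 100 nM tebufenozide to express HTT exon 1 Q103–GFP. Compounds were tested in titration.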
ALDH1A1 block: qHTS Assay for Inhibitors of Aldehyde Dehydrogenase 1 (ALDH1A1); Purified ALDH1A1, NADH fluorescence, propionaldehyde substrate; 220,000 tested, 7.3% active; Potency, µM (top dose mostly 75.3 µM), for the others: top-dose activity, negative = inhibition, actives largely listed as inhibitors; Aldehyde dehydrogenase 1A1 (Homo sapiens), P00352; active = well fitted inhibition curve with a large enough effect, not every such curve was filed as active; inconclusive = small, poorly fitted or top-dose-only effect, or another doubt; inactive = no such curve, though single readings can be large or run the other way;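 note: potency is the fitted concentration of half-maximal effect; plate controls were no enzyme wells and a reference inhibitor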
PNC inhibitor: High Content Assay for Compounds that inhibit the Assembly of the Perinucleolar Compartment; PC3M PTB-GFP, PNC prevalence imaging, 16 h; stronger effect = lower value; activity change (PNC), negative = inhibition, % at 10 µM; 140,000 tested, 3.1% active; AID 2417, 2010;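 active = readout at or below -70, meaning at least 70% loss of cells showing the perinucleolar compartment, a nuclear body marking cancer cells; inconclusive = readout between -30 and a set limit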;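 note: plate controls were DMSO wells for no effect and camptothecin positive control wells for full effect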
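Compounds are pinned in duplicate onto adhered PC3M cells stably expressing GFP-tagged PTB and incubated 16 h at 37 C. Cells are then fixed, nuclei stained with Hoechst, and PNC-positive cells counted.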
CBFb-RUNX1 inh: qHTS Assay for Compounds Blocking the Interaction Between CBF-beta and RUNX1 for the Treatment of Acute Myeloid Leukemia; Runt-related transcription factor 1 (Homo sapiens) + Core-binding factor subunit beta …; AlphaScreen CBFb-His/RUNX1-biotin binding, biochemical; Potency, µM (highest dose often 59.8 µM), for inactives: at the top dose activity, negative = inhibition, hits mostly inhibitors; 230,000 tested, under 10 active; AID 1477, 2009; note: % of control where 0% means no effect
Target sequence (Q01196 whole entry, looked up): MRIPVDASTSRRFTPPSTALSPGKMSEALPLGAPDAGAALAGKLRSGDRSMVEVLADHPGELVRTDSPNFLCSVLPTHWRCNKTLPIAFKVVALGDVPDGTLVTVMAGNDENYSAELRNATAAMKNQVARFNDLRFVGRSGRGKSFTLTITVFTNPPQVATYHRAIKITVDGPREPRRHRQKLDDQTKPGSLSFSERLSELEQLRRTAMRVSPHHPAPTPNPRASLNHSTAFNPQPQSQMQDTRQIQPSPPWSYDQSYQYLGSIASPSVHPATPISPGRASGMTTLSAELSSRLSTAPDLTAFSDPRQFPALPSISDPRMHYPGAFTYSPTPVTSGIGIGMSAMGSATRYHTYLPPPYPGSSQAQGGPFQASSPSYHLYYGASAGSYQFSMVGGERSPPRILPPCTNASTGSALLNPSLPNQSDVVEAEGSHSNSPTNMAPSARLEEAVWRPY
Target sequence (Q13951 whole entry, looked up): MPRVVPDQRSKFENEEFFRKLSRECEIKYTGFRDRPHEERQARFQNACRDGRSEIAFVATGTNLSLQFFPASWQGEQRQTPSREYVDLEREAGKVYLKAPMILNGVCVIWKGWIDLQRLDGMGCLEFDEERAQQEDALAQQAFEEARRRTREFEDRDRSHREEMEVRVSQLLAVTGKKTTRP
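AlphaScreen proximity signal reports loss of binding between His-tagged CBF-beta and biotin-labelled RUNX1, each at 30 nM. Proteins are pre-associated for 20 minutes, compounds added for 15 minutes, then beads for 90 minutes, all at ambient temperature.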
HPGD block: qHTS Assay for Inhibitors of HPGD (15-Hydroxyprostaglandin Dehydrogenase). Potency, µM, for the others: top-dose activity change, negative = inhibition, usual class: inhibitors. purified HPGD, NADH fluorescence kinetic, PGE2 substrate. AID 894, 2007. 150,000 tested, 4.3% active. 15-hydroxyprostaglandin dehydrogenase [NAD(+)] (Homo sapiens), P15428; active = well fitted inhibition curve with a large enough effect, not every such curve was filed as active; inconclusive = small, poorly fitted or top-dose-only effect, or another doubt; inactive = no such curve, though single readings can be large or run the other way; note: potency is the fitted concentration of half-maximal effect; % is set by controls: 0 for no effect and ±100 for the full control effect
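20 nM HPGD preincubated 15 min at room temperature with compound in 50 mM Tris-HCl pH 8, 0.01% Tween 20. Started with 1 mM NAD+ and 30 uM prostaglandin E2; NADH fluorescence (360/450 nm) read 5 times over 30-s intervals, last minus first.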
Starred values were filed as active, the others as inactive; u = inconclusive; x = not tested or not shown; [ ] = remark or other dose. Unless noted, calls come from the whole dose curve; as a rule, active = well fitted curve in the direction sought with a large enough effect; inconclusive = small, poorly fitted or top-dose-only effect, or another doubt; inactive = no such curve, though single readings can be large; an effect the other way counts as inactive or inconclusive.

SMILES	HTT ATP protect	HTT aggregate	ALDH1A1 block	PNC inhibitor	CBFb-RUNX1 inh	HPGD block
CCN1CCN(c2cc(C)c3cc(NC(=S)N4CCN(c5ccccc5)CC4)ccc3n2)CC1	-99.0%	-30.5%	u	x	-9.9%	x
C/C=C1\COC(C(=O)NCc2cccc(OC)c2OC)(C(F)(F)F)C=C1C=C(C)C (configuration not stated)	x	x	x	x	28.0%	x
CC1(C)Cc2nc3sc4c(SCC(=O)NCc5ccco5)ncnc4c3cc2CO1	-95.2%	u	8.91µM*	u	-6.2%	14.1µM*
FC(F)C(F)(F)C(F)(F)C(F)(F)c1cc(-c2ccccc2)n[nH]1	-8.5%	10.8%	4.1%	-3.8	10.0%	15.8µM*
CC(Sc1nnc(Nc2ccccc2)s1)C(=O)Nc1nc(-c2ccccc2)cs1 (configuration not stated)	-21.8%	-0.9%	-1.5%	x	3.5%	x
CCc1nnc(NC(=O)c2ccc(S(=O)(=O)N(CC)Cc3ccccc3)cc2)o1	-67.0%	6.1%	17.8µM*	-20.2	2.5%	x
COc1ccc(S(=O)(=O)/N=C2/NC(=O)/C(=C/c3ccco3)S2)cc1	47.9%[0.074 µM]	12.1%	22.4µM*	3.1	-3.2%	u
CCOC(=O)c1sc(NC(=O)C2CCCO2)c(C(=O)OCC)c1C (configuration not stated)	1.4%	-5.2%	8.91µM*	19.1	u	u
O=C(Cn1ncc(Cl)c(Cl)c1=O)N1CCN(S(=O)(=O)c2ccc3ccccc3c2)CC1	6.6%[10 µM]	26.5%[9.22 µM]	20µM*	-16.0	-6.8%	x
CC(C)=CCC/C(C)=C/CO/N=C1/[C@H]2O[C@@H]2[C@@H](O)[C@H]2[C@H]1CCn1c(=O)n(Cc3cc4c(cc3Cl)OCO4)c(=O)n12	0.7%[10 µM]	x	18.4%[13.5 µM]	x	7.1%[13.1 µM]	x
COCCNc1ncnc2ccc(-c3ccccc3C)cc12	-68.6%	x	u	x	x	x
O=C(O)c1ccc(Cl)c(S(=O)(=O)Nc2ccccc2F)c1	x	x	1.2%	x	x	-6.9%
Cc1ccc(S(=O)(=O)NCC(=O)N(CC(=O)NCC2CCCO2)CC2CCCO2)cc1 (configuration not stated)	x	x	-5.4%	x	-1.0%	x
c1ccc(-c2nnc(SCC3CCCCO3)nc2-c2ccccc2)cc1 (configuration not stated)	-37.1%	-29.6%	u	x	-5.4%	x
CN1CCN(C(=O)c2ccc3c(=O)n(Cc4ccc(Cl)cc4)c(=S)[nH]c3c2)CC1	-21.0%	-5.9%	22.4µM*	-8.4	-0.3%	-18.9%
Cc1cc(Nc2ccc(Cl)cc2)n(-c2ccccc2)n1	-23.9%	-22.2%	-8.9%	-14.4	-9.1%	7.94µM*
S=C1SCN(Cc2cccnc2)CN1Cc1cccnc1	-52.6%[10 µM]	-9.6%[9.22 µM]	14.1µM*	x	-0.8%	x
Cc1ccc(OCC(=O)N2CCN(S(=O)(=O)c3ccc(Cl)cc3)CC2)c([N+](=O)[O-])n1	0.3%[10 µM]	15.3%	u	u	-0.5%	x
COc1ccc(CN(C(=O)CSc2nnc(-c3ccccc3C)o2)c2ccc(F)cc2)cc1	15.4%[10 µM]	u	2.51µM*	71.9	u	u
CCCOc1ccc(N2C(=O)C3ON(c4ccccc4)C(CCC)C3C2=O)cc1 (configuration not stated)	-1.0%	-5.4%	17.8µM*	-3.0	5.7%	-14.7%
Cc1ccc(NC(=S)NC(=O)c2ccc(F)cc2)cc1S(=O)(=O)Nc1ccccc1Cl	23.1%[10 µM]	-29.9%	12.6µM*	-0.1	-24.7%	-10.2%
CCOC(=O)c1c(NC(=O)COc2cccc3c2CCN(C)C3=O)sc2c1CCC2	x	u	20µM*	u	3.5%	u
Cc1cc(C)nc(SCc2nnc(SCC(=O)O)n2-c2ccccc2)n1	x	x	7.6%	x	6.4%	x
O=c1[nH]c(SCc2nc3c(cnn3-c3ccccc3)c(=O)[nH]2)nc2ccccc12	-59.1%	5.3%	u	-108.4*	7.6%	0.794µM*
O=C(OCc1ccccc1)c1cn(-c2ccccc2)nc1-c1ccncc1	-11.5%	5.6%	20µM*	-2.2	8.1%	u
SMILES	HTT ATP protect	HTT aggregate	ALDH1A1 block	PNC inhibitor	CBFb-RUNX1 inh	HPGD block
Oc1ccccc1Cn1c(-c2ccccc2O)nc2ccccc21	-6.9%	25.1µM*	u	-13.7	1.4%	u
N#Cc1c(N)nc(SCc2ccncc2)c(C#N)c1-c1cccs1	15.2%[1.9 µM]	-23.2%	u	50.1	1.6%	u
Cn1nnc(NC(=S)NC(=O)c2ccco2)n1	-20.2%[10 µM]	6.3%	3.55µM*	34.8	-2.5%	u
NNC(=O)c1ccc(CSc2n[nH]c(=O)[nH]c2=O)cc1	10.0%[10 µM]	5.7%[9.22 µM]	x	x	-2.5%	x
CCOC(=O)c1ccccc1NC(=O)CC1SC(=NC)N(C)C1=O (configuration not stated)	15.1%	-3.9%	1.4%	u	1.4%	-5.6%
Nc1nc2c(ncn2[C@@H]2O[C@H](COP(=O)(O)OP(=O)(O)O)[C@@H](O)[C@H]2O)c(=O)[nH]1	u	x	-6.6%	x	-4.7%	x
COc1cc(/C=C2\SC(=O)N(CCN)C2=O)ccc1OS(=O)(=O)c1cc(C)ccc1C	-17.6%	-12.2%	-3.2%	x	-4.2%	x
CCOC(=O)/C(=N/Nc1ccccc1)Sc1nnnn1-c1ccc(C)cc1	22.8%[10 µM]	27.4%	7.08µM*	u	7.2%	-13.5%
Cc1[nH][nH]c(=O)c1C(c1ccc(-c2ccc(Cl)c(C(=O)O)c2)o1)c1c(C)[nH][nH]c1=O	-56.0%	16.6%	10µM*	x	5.4%	x
Cc1ccc(Cn2c(CN(C)Cc3ccccc3)nc3c2c(=O)n(C)c(=O)n3C)cc1	-9.2%	4.9%	7.08µM*	-10.9	-3.8%	-8.4%
CCn1c(-c2ccccc2SC)n[nH]c1=S	-4.1%[10 µM]	-27.4%	-2.4%	x	2.9%	x
COC(=O)[C@H]1C[C@H]2CC[C@H](O)C[C@H]2N1Cc1c(F)cccc1Cl	5.5%	x	0.5%	x	-2.1%	-3.3%
O=C1C(Nc2ccccc2)=C2CCCC=C2N1c1ccccc1	-37.3%	7.0%	12.6µM*	x	-1.8%	x
COc1cc(OC)cc(C(=O)NCCOc2ccccc2)c1	2.1%	-8.2%	6.9%	0.4	4.3%	-12.3%
CN(Cc1ccc(Cl)cc1)C(=O)CCl	-41.1%	u	0.501µM*	x	-4.1%	x
O=C1[C@@H]2[C@H](C(=O)N1O)[C@H]1C=C[C@@H]2C1	0.0%	-17.3%	0.631µM*	32.7	6.5%	-9.2%
CC1=C(SCCC#N)S/C(=C2\SC(C)=C(SCCC#N)S2)S1	-11.7%	-17.3%	5.01µM*	37.6	-26.8%	17.8µM*
